Shown are actives, neighbours in structure and some others; about 4% of the full set was active somewhere.
GDH-TPI counter-1 = inhibits GDH-TPI coupling enzymes, artifact for Mtb FBA screen; GDH-TPI coupled enzyme counterscreen, NADH absorbance; inhibition, % at 4.8 µM; 360,000 compounds, 1.2% hits; AID 588335;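 note: 0% = DMSO wells and 100% = wells lacking the enzyme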
Mtb betalactam = beta-lactam sensitization of Mtb H37Rv; M. tuberculosis H37Rv growth with meropenem, percent inhibition; inhibition, % at 25 µM; 330,000 compounds, 0.27% hits; call rule not given here;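 note: growth measured after seven days incubation then overnight dye step; 0% = bacteria only wells and 100% = bacteria with antibiotic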
MazF activator = activators of E. coli MazEF toxin-antitoxin RNase. AID 504720. P0AE70. 350,000 compounds, 0.32% hits. FAM/BHQ RNA-DNA oligo cleavage fluorescence, 5 h. activation, % at 20 µM; in the data active = activation above about 50%
Target sequence (P0AE70 whole entry, looked up): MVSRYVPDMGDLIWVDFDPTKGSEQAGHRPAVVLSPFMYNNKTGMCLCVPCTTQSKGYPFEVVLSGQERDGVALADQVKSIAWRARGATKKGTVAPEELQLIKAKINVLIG
CCHF vOTU inh = blocks the CCHF virus ovarian tumor domain protease; CCHFV vOTU protease, Pep-AMC fluorescence; inhibition, % at 11.5 µM; 370,000 compounds, 0.55% hits; AID 651958; note: 0% = vehicle wells with enzyme and 100% = no enzyme wells
FBA Mtb inh = Mtb fructose-bisphosphate aldolase inhibition; AID 588726; inhibition, % at 1 µM; purified M. tuberculosis FBA, fluorescence read-out; 360,000 compounds, 2.3% hits; P9WQA3; in the data active = inhibition above about 27%;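 note: 0% = vehicle and 100% = reference inhibitor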
Target sequence (P9WQA3 whole entry, looked up): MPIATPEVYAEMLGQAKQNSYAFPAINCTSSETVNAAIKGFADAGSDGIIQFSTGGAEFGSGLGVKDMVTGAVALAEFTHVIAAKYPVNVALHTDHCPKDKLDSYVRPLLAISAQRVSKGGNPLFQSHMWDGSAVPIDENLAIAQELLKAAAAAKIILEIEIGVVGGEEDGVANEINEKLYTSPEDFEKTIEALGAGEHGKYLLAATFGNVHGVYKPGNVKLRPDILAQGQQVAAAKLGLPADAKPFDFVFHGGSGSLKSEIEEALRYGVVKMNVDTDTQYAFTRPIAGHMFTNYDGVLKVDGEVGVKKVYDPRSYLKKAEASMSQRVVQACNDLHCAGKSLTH
Mtb FBA confirm = Mtb FBA inhibition, confirmed; shares compounds with FBA Mtb inh; purified M. tuberculosis FBA, fluorescence read-out; inhibition, % at 1 µM; 5,600 compounds, 78% hits; AID 651616; in the data active = inhibition above about 27%;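 note: 0% = vehicle wells and 100% = reference inhibitor wells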
GDH-TPI counter-2 = counter-screen for M. tuberculosis FBA inhibitors: GDH-TPI coupled enzyme inhibition. shares compounds with FBA Mtb inh. GDH-TPI coupled enzyme counterscreen, fluorescence. inhibition, % at 1 µM. 5,600 compounds, 81% hits. AID 652141; in the data active = inhibition above about 10%
Active calls of the source: *; / = no result given; + = active, no number. Cut-off read from the data, not from the text of the source, unless noted: active = inhibition above about 30%; inactive = the rest.

SMILES	GDH-TPI counter-1	Mtb betalactam	MazF activator	CCHF vOTU inh	FBA Mtb inh	Mtb FBA confirm	GDH-TPI counter-2
CCOC(=O)/C(=C/C=C/c1ccccc1)NC(=O)c1ccccc1	30	2	-24	12	1	/	/
Cc1cc2nc(-c3cccnc3SCC(=O)NCc3ccco3)[nH]c2cc1C	17	3	-5	-61	40*	3	-3
CN1Cc2nnn(Cc3ccccc3)c2-c2ccccc2S1(=O)=O	/	/	/	-5	/	/	/
O=C(Cn1nnc(-c2ccccc2F)n1)Nc1ccc(Cl)c(Cl)c1	/	/	/	4	/	/	/
CCCN1C(=O)c2ccccc2NC1c1ccc(C)cc1 (stereo not given)	3	1	5	-85	78*	5	-2
CC(C)NC(=O)C1(C)Cc2c(-c3ccc(N(C)C)cc3)ccnc2O1 (stereo not given)	12	/	/	-18	38*	+	+
Fc1cccc(NCCc2c[nH]c3ccccc23)n1	-10	3	1	10	-2	/	/
COc1ccc(-c2cc3nc(NCCN4CCCC4)n(C)c(=O)c3s2)cc1OC	20	/	/	-37	39*	96*	73*
c1ccc2cc3[nH]c(CN4CCOCC4)nc3cc2c1	7	-2	9	-19	103*	8	-6
COc1ccc(OC)c2c1C(=O)CC2C (stereo not given)	16	/	-2	-66	48*	15	7
CCCc1cc(=O)oc2cc(C)cc(OC(C)C(=O)NCCCn3ccnc3)c12 (stereo not given)	10	-7	-3	-21	75*	175*	164*
C#CCOc1ccc(C2C3=C(CC(C)(C)CC3=O)N(CC(=O)O)C3=C2C(=O)CC(C)(C)C3)cc1	1	-8	3	-168	92*	8	-6
CCN(CC)C(=O)Cc1c(O)c2ccccc2[nH]c1=O	19	10	-3	12	29*	98*	70*
c1ccc2c(c1)COc1c3ncccc3nn1-2	23	/	-5	-24	33*	37*	32*
O=C(O)c1ccc2c(c1)C(=O)N(CCCCCCCN1C(=O)c3ccc(C(=O)O)cc3C1=O)C2=O	2	-7	1	5	-1	/	/
CCc1nnc(NS(=O)(=O)c2ccc(NC(=S)NC(=O)/C=C/c3ccccc3)cc2)s1	3	-4	1	23	-3	/	/
COC(=O)[C@H]1C[C@@]2(N3CCCCC3)c3ccccc3N(C(=O)OC(C)(C)C)[C@H]2N1C(=O)OC(C)(C)C	/	/	/	11	/	/	/
CC(NC(=O)C1=CC=CN2CCS(=O)(=O)N=C12)c1ccc(Cl)cc1Cl (stereo not given)	1	-9	4	-23	29*	126*	95*
COc1ccc(OC)c(/C=N/Nc2nc(C)cc(=O)[nH]2)c1	22	1	1	-37	49*	194*	173*
CCOC(=O)[C@]12CCCC=C1N(Cc1ccc(OC)cc1)C(=O)[C@@H]2CC(=O)NCC12CC3CC(CC(C3)C1)C2	/	/	/	14	/	/	/
COc1ccc2c(CN3CCCCC3)cc(=O)oc2c1	/	/	/	-47	44*	0	0
COc1ccccc1-n1c(=O)[nH]c2c(C(N)=O)nc(-c3cccnc3)nc21	28	0	6	-13	39*	4	4
O=C(O)Cn1c(=O)c(-c2ccccc2)nc2ccccc21	26	-17	5	-39	56*	119*	88*
Nn1c(SCC(=O)Nc2nnc(-c3ccccc3)o2)nnc1C1CC1	8	-12	1	-8	45*	-1	-2
CCOC(=O)CC[C@H]1CC[C@]2(CCCN(C(=O)c3ccc4ccccc4n3)C2)O1	/	/	/	0	/	/	/
SMILES	GDH-TPI counter-1	Mtb betalactam	MazF activator	CCHF vOTU inh	FBA Mtb inh	Mtb FBA confirm	GDH-TPI counter-2
CCOc1ccc2[nH]c3c(NCCN(C)C)ncnc3c2c1	-1	-8	/	-18	16	/	/
COc1ccc(Br)cc1CN(C)CC(O)COc1ccc(Br)cc1 (stereo not given)	16	93	0	5	53*	67*	54*
CCN(CC)C(=O)COc1ccc2c3c(c(=O)oc2c1C)CCCC3	10	99	-4	-24	64*	+	+
CC1CCC2(CCC(=O)N2CCCO)CC1 (stereo not given)	/	/	/	-1	/	/	/
C/C(=N/NC(=O)c1sc(NS(=O)(=O)c2ccc(C)cc2)nc1C)c1sc(N)nc1C	17	8	-3	6	66*	172*	140*
O=C1C(NC(=O)N2c3ccccc3C=Cc3ccccc32)CCCCN1Cc1cccc(C(F)(F)F)c1 (stereo not given)	/	/	/	9	/	/	/
O=[N+]([O-])c1ccccc1/C=C/C1Nc2cccc3cccc(c23)N1	/	/	/	5	/	/	/
CCC(=O)Nc1sccc1C(=O)OC	4	-8	5	/	1	/	/
Cc1ccc2nc3c(cc(S(=O)(=O)c4ccccc4)c(=N)n3C3CCCC3)c(=O)n2c1	10	/	-1	3	0	/	/
CCCCn1nc2cc(C(=O)NC3CCCc4ccccc43)ccc2c1OCC (stereo not given)	3	12	7	-13	36*	184*	132*
O=C(NC1CCCCN(Cc2cccc(Cl)c2)C1=O)c1cccc2nsnc12 (stereo not given)	/	/	/	3	/	/	/
CCS(=O)(=O)Nc1cccc(-c2nc3cccnc3s2)c1	5	-8	3	-7	3	/	/
O=C(Nc1ccc(Cl)c(C(F)(F)F)c1)NC1CC2CCCC(C1)N2Cc1ccccc1 (stereo not given)	/	99	159*	13	/	/	/
CCOc1ccc2nc(NCCNC(=O)CC)c(C#N)cc2c1	-2	-2	-2	-46	43*	105*	114*
O=C(NCc1ccco1)c1ccccc1F	2	1	3	-5	3	/	/
Cc1c(CCC(=O)O)c(=O)oc2cc(OCc3cccc(F)c3)ccc12	8	3	-1	-46	86*	9	0
COc1ccc(NC(=O)CCCNS(=O)(=O)c2ccc3[nH]c(=O)oc3c2)cc1OC	/	/	/	3	/	/	/
CCCCCCn1c(O)c(C=Nc2ccccc2N2CCOCC2)c(=O)[nH]c1=S	6	-3	2	8	-1	/	/
O=C(Oc1cncc(Cl)c1)c1ccco1	5	-4	-4	-7	33*	57*	62*
COC(=O)c1cc2c(c3c4cc(OC)ccc4n(S(=O)(=O)c4ccc(OC)cc4)c13)C(=O)N(Cc1ccco1)C2	/	/	/	2	/	/	/
COc1ccc(-c2c(C)oc3c(CN4CCN(C)CC4)c(O)ccc3c2=O)cc1	20	-3	2	-94	102*	63*	40*
CC(=O)Oc1ccc(C23c4ccccc4C2(OC(C)=O)c2cc(OC(C)=O)ccc23)cc1 (stereo not given)	6	/	39	-18	71*	98*	85*

From PubChem
